10 compounds from PubChem BioAssay (NCI) can be followed below.

A short description of test [1]: NCI Yeast Anticancer Drug Screen. Data for the rad50 strain (AID 155).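 Further: 0% = growth of vehicle-only cultures of the same strain.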 The conditions noted are these: S. cerevisiae rad50 strain growth inhibition, stronger effect = higher value. In short, it runs like this: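 DNA repair mutant yeast, compound exposure, growth read-out; inhibition is taken relative to vehicle.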
Test [2] can be described thus: NCI Yeast Anticancer Drug Screen. Data for the mec2-1 strain (AID 157). The following applies: S. cerevisiae mec2-1 strain, stronger effect = higher value. A digest of the protocol:
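Cells of the genetically defined mec2-1 yeast strain are incubated with test compound. Inhibition of growth is calculated against vehicle-treated controls.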

Test [3] is described as follows: NCI Yeast Anticancer Drug Screen. Data for the cln2 rad14 strain (AID 165).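 Further: 0% = growth equal to vehicle treated cultures.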 The following applies: S. cerevisiae cln2 rad14 strain, stronger effect = higher value. In short, it runs like this: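 The screen exposed genetically defined yeast (cln2 rad14) to test compounds and scored growth inhibition relative to vehicle-treated controls.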
Test [4] is described as follows: NCI Yeast Anticancer Drug Screen. Data for the bub3 strain (AID 167). The following applies: S. cerevisiae bub3 mutant strain, stronger effect = higher value. In short, it runs like this:
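In this screen, a yeast mutant lacking normal mitotic checkpoint function is challenged with compound. Relative growth versus vehicle gives the inhibition value.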

Test [5] can be described thus: NCI Yeast Anticancer Drug Screen. Data for the mlh1 rad18 strain (AID 175). The conditions noted are these: S. cerevisiae mlh1 rad18 strain growth inhibition, stronger effect = higher value. In short, it runs like this:
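Compound-treated yeast growth, normalised to vehicle controls. Strain bears defined DNA repair mutations.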

Test [6] is described as follows: NCI Yeast Anticancer Drug Screen. Data for the sgs1 mgt1 strain (AID 161).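 Further: 0% = growth of cultures given vehicle only.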 The conditions noted are these: S. cerevisiae sgs1 mgt1 strain, stronger effect = higher value. A digest of the protocol: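 Genetically altered yeast, compound exposure, growth inhibition relative to vehicle.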
[7] abbreviates: at 5.0 µM (retest, dose inferred, filed as 0.5).
The mark [8] stands for this setting: at 50.0 µM (retest, dose inferred, filed as 5.0).

Several values for one entry are separate records, joined by “and”; a condition that tells them apart may be missing. Identical values can stand only once. The panel holds about 79,000 compounds, 15% with a hit somewhere; the sample as a whole holds those more often. Unmarked numbers belong to inactive results. Activity calls are given as the source filed them. No stated cut-off is given here; in the data, active means growth inhibition above about 70%; inactive means the rest.

In the case of `COC(=O)c1[nH]c(=O)c(C#N)c(C(=O)OC)c1C(=O)c1ccc(Cl)c(Cl)c1`, the growth inhibition in test [1] (setting [7]) is -19%; in test [1] (setting [8]) it was 90% (active); in test [1] (at 50.0 µM), 97% (active); in test [2] (setting [7]), -18%; in test [2] (setting [8]), 55%; in test [2] (at 50.0 µM), 73% (active). Further, the growth inhibition in test [3] (setting [7]) was 3%; in test [3] (setting [8]), 61%; in test [3] (at 50.0 µM), 46.1%; in test [4] (setting [7]) it was -22%; in test [4] (setting [8]), 90% (active); in test [4] (at 50.0 µM), 79.5% (active). Moreover, the results for the growth inhibition in test [5] (setting [7]), in test [5] (setting [8]) and in test [5] (at 50.0 µM) were -12%, 90% (active) and 93.9% (active), respectively.

Turning to `[N-]=[N+]=Nc1c(Cc2ccccc2)c(=O)oc2ccccc12`, the growth inhibition in test [1] (setting [7]) was 15%; in test [1] (setting [8]), 73% (active); in test [1] (at 50.0 µM), 65.3%; in test [2] (setting [7]) it was -8%; in test [2] (setting [8]), 58%; in test [2] (at 50.0 µM) it was 73.9% (active). For the same compound, the growth inhibition in test [3] (setting [7]) is 11%; in test [3] (setting [8]), 35%; in test [3] (at 50.0 µM), 58.8%; in test [4] (setting [7]) it was -17%; in test [4] (setting [8]), 87% (active); in test [4] (at 50.0 µM), 77.7% (active). Besides, the growth inhibition in test [5] (setting [7]) is -3%; in test [5] (setting [8]), 82% (active); in test [5] (at 50.0 µM), 66.9%.

As to `CC(=O)Nc1cccc2cc(O)ccc12`, the growth inhibition was 16.8% and 18.5% and 17% in test [1] (at 50.0 µM); -5.9% and 4.7% and -9.55% in test [2] (at 50.0 µM); -2.2% and -3.8% and 10.3% in test [6] (at 50.0 µM); -11.6% and -20.1% and 11.6% in test [3] (at 50.0 µM); -11.8% and -11.7% and -4.3% in test [4] (at 50.0 µM); 23.2% and 18.1% and 22.8% in test [5] (at 50.0 µM).

As to `N#CC(C#N)C(C#N)c1ccc(Cl)c(Cl)c1` (centres undefined), the growth inhibition in test [1] (setting [7]) was 79% (active); in test [1] (setting [8]), 99% (active); in test [1] (at 50.0 µM), 99.7% (active); in test [6] (setting [7]) it was 36%; in test [6] (setting [8]), 100% (active); in test [6] (at 50.0 µM), 99.8% (active). Moreover, the growth inhibition is 25% in test [3] (setting [7]); 99% (active) in test [3] (setting [8]); 99.4% (active) in test [3] (at 50.0 µM); 99% (active) in test [4] (setting [7]); 99% (active) in test [4] (setting [8]); 99.7% (active) in test [4] (at 50.0 µM). For the same compound, the growth inhibition in test [5] (setting [7]) was 70% (active); in test [5] (setting [8]), 100% (active); in test [5] (at 50.0 µM), 99.5% (active).

With `O=C1C2=C(Nc3cc([N+](=O)[O-])ccc3N2)OC1c1c2ccccc2cc2ccccc12` (centres undefined), the growth inhibition was 89% (active) in test [1] (setting [7]); 98% (active) in test [1] (setting [8]); 93.5% (active) in test [1] (at 50.0 µM); 70% (active) in test [6] (setting [7]); 99% (active) in test [6] (setting [8]); 96% (active) in test [6] (at 50.0 µM). Also, the growth inhibition is 62% in test [3] (setting [7]); 98% (active) in test [3] (setting [8]); 35.5% in test [3] (at 50.0 µM); 34% in test [4] (setting [7]); 99% (active) in test [4] (setting [8]); 78.4% (active) in test [4] (at 50.0 µM). Moreover, the growth inhibition is 92% (active) in test [5] (setting [7]), 99% (active) in test [5] (setting [8]) and 93.6% (active) in test [5] (at 50.0 µM).

With `Cc1ccc(O)c(Cc2ccccc2Cl)c1`, the growth inhibition is -7% in test [2] (setting [7]); 99% (active) in test [2] (setting [8]); 99.3% (active) in test [2] (at 50.0 µM); -4% in test [6] (setting [7]); 98% (active) in test [6] (setting [8]); 99.5% (active) in test [6] (at 50.0 µM). Further, the growth inhibition in test [3] (setting [7]) is -19%; in test [3] (setting [8]) it was 99% (active); in test [3] (at 50.0 µM) it was 99% (active); in test [4] (setting [7]), -13%; in test [4] (setting [8]) it was 99% (active); in test [4] (at 50.0 µM) it was 92.7% (active). The growth inhibition in test [5] (setting [7]) is -5%; in test [5] (setting [8]) it was 99% (active); in test [5] (at 50.0 µM), 99% (active).

As for `O=C(O)C1C2CC3C(OC(=O)C31)C2Br` (centres undefined), the growth inhibition in test [1] (at 50.0 µM) was 11.9% and 4.1% and 9.9%; in test [2] (at 50.0 µM), 2.75% and 16.8% and -4.3%; in test [6] (at 50.0 µM) it was -22.2% and 2.5% and 6.9%; in test [3] (at 50.0 µM) it was -24.1% and -98.7% and -25.1%; in test [4] (at 50.0 µM), -47.9% and 10.9% and 11.8%; in test [5] (at 50.0 µM) it was 11.2% and 18.6% and 32%.

As for `COC(=O)c1[nH]cnc1/N=N/N(C)C`, the growth inhibition was 99% (active) in test [2] (setting [7]); 99% (active) in test [2] (setting [8]); 98.9% (active) in test [2] (at 50.0 µM); 99% (active) in test [6] (setting [7]); 99% (active) in test [6] (setting [8]); 99.5% (active) in test [6] (at 50.0 µM). Further, the growth inhibition is 99% (active) in test [3] (setting [7]); 98% (active) in test [3] (setting [8]); 99% (active) in test [3] (at 50.0 µM); 49% in test [4] (setting [7]); 49% in test [4] (setting [8]); 98.8% (active) in test [4] (at 50.0 µM). Further, the results for the growth inhibition in test [5] (setting [7]), in test [5] (setting [8]) and in test [5] (at 50.0 µM) were 98% (active), 99% (active) and 99.3% (active), respectively.

Take `Cc1cc(C)nc(/C=C/c2ccc(/C=C/c3cc(C)cc(C)n3)cc2)c1`: the growth inhibition was -20% in test [1] (setting [7]); -4% in test [1] (setting [8]); -8% in test [2] (setting [7]); 4% in test [2] (setting [8]); 2.65% in test [2] (at 50.0 µM); 7% in test [6] (setting [7]). Moreover, the growth inhibition in test [6] (setting [8]) was -1%; in test [6] (at 50.0 µM) it was 11.9%; in test [3] (setting [7]), -4%; in test [3] (setting [8]), -11%; in test [3] (at 50.0 µM), -19.6%; in test [4] (setting [7]), -7%. The growth inhibition in test [4] (setting [8]) was -11%; in test [4] (at 50.0 µM), 0.4%; in test [5] (setting [7]), -11%; in test [5] (setting [8]) it was 3%; in test [5] (at 50.0 µM), 5.5%.

Turning to `CCOC(=O)C(CO)c1nc2c([nH]c1=O)c(=O)n(C)c(=O)n2C` (centres undefined), the growth inhibition is 14% in test [2] (setting [7]); 17% in test [2] (setting [8]); 43.5% in test [2] (at 50.0 µM); 33% in test [6] (setting [7]); 60% in test [6] (setting [8]); 50.5% in test [6] (at 50.0 µM). The growth inhibition is -4% in test [3] (setting [7]); 5% in test [3] (setting [8]); -2.95% in test [3] (at 50.0 µM); 6% in test [4] (setting [7]); 39% in test [4] (setting [8]); 52.9% in test [4] (at 50.0 µM). Also, the growth inhibition in test [5] (setting [7]) is 17%; in test [5] (setting [8]) it was 18%; in test [5] (at 50.0 µM) it was 83.5% (active).
